Data reported in PubChem BioAssay (NCATS).
Inconclusive results are not listed. Calls of active or inactive are those of the source. Unless noted, the call rests on the fitted dose curve.

Legend:
[1] = molecular target: Bile acid receptor (Homo sapiens) (UniProt Q96RI1); assay: qHTS assay for small molecule agonists of farnesoid X receptor signaling (AID 588527); settings: HEK293T FXR-UAS-bla, beta-lactamase ratio, 16 h; activation: stronger effect = higher value;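 further: 0% = vehicle basal and 100% = reference agonist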
Bile acid receptor (Homo sapiens), sequence (Q96RI1 whole entry, looked up): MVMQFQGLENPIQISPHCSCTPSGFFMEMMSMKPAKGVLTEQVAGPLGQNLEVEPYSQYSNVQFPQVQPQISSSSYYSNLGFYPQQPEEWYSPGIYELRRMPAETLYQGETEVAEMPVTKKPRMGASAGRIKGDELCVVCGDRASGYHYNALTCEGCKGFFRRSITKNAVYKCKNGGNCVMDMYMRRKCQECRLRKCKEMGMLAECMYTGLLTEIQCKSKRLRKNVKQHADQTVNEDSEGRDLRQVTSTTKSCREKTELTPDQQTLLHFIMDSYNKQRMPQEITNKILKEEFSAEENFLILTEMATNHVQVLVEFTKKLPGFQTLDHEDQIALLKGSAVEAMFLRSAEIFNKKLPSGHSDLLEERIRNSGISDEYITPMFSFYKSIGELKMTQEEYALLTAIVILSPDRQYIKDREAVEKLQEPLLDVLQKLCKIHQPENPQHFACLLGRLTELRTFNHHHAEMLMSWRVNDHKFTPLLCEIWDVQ
Outline: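 Quantitative HTS used FXR-UAS-bla HEK293T cells with 16 h compound incubation at 37 C. EC50 values came from concentration-response curves normalized to chenodeoxycholic acid.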

[2] = qHTS for Inhibitors of the Functional Ribonucleoprotein Complex (vRNP) of Lassa (LASV) Arenavirus: LASV Primary Screen - GLuc reporter signal (AID 1347082; calls by dose curve; tested in HEK293 reporter line; further: on the % scale 0 is the no-effect control and ±100 the full control effect; nearly all actives have a fitted effect of over 60% in size)
[3] = qHTS for Inhibitors of the Functional Ribonucleoprotein Complex (vRNP) of Lassa (LASV) Arenavirus: Viability assay - alamar blue signal for LASV Primary Screen (AID 1347083; calls by dose curve; tested in HEK293 reporter line; further: on the % scale 0 is the no-effect control and ±100 the full control effect; nearly all actives have a fitted effect of over 80% in size)
[4] = qHTS for Inhibitors of the Functional Ribonucleoprotein Complex (vRNP) of Lymphocytic Choriomeningitis Arenaviruses (LCMV): Viability assay - alamar blue signal for LCMV Primary Screen (AID 1347085; calls by dose curve; tested in HEK293 reporter line; further: on the % scale 0 is the no-effect control and ±100 the full control effect; nearly all actives have a fitted effect of over 80% in size)
[5] = molecular target: Nucleoprotein (Lymphocytic choriomeningitis virus (strain Armstrong)) (UniProt P09992); assay: qHTS for Inhibitors of the Functional Ribonucleoprotein Complex (vRNP) of Lymphocytic Choriomeningitis Arenaviruses (LCMV): LCMV Primary Screen - GLuc reporter signal (AID 1347086); further: on the % scale 0 is the no-effect control and ±100 the full control effect; nearly all actives have a fitted effect of over 70% in size
Nucleoprotein (Lymphocytic choriomeningitis virus (strain Armstrong)), sequence (P09992 whole entry, looked up): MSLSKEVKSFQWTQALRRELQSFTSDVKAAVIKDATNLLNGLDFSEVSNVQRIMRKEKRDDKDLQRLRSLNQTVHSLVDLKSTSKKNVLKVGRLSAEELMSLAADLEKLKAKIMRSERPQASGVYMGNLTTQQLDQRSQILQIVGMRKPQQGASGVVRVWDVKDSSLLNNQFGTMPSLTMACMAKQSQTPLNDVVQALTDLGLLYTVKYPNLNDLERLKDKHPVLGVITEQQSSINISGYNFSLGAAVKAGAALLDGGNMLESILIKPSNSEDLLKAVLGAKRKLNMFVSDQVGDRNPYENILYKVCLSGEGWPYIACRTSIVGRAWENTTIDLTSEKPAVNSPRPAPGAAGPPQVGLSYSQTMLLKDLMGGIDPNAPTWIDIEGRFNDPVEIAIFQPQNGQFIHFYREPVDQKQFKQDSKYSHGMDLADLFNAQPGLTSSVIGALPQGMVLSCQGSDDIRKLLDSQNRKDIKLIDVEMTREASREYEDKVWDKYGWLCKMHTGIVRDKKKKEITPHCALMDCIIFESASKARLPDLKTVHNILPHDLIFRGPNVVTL

[6] = Cytotoxicity counterscreen for inhibitors of SARS-CoV-2 cell entry (AID 1645845); further: nearly all actives have a fitted effect of over 50% in size
Outline: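 Expi293F/hACE2 cells seeded overnight; cpd pin-transferred in DMSO, 1 h preincubation, + media, 48 h 37 C 5% CO2; ATPLite 1step luminescence; normalized to cells and no cells.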

[7] = Primary qHTS to identify inhibitors of SARS-CoV-2 cell entry (AID 1645846); settings: activity change, negative = inhibition: at 57.1 µM (top of the series) unless noted; further: nearly all actives have a fitted effect of over 45% in size
Outline: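 Data are normalized to wells receiving SARS-CoV-2-S pseudoparticles and those given bald particles. Entry signal was luciferase luminescence in stable hACE2 Expi293F cells, 48 hr post-infection, after 1 hr compound pretreatment.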

CRL-7250 = normal cell line; assay: qHTS assay to identify novel small-molecules to repurpose for Merkel cell carcinoma treatment (AID 1296009; active means well fitted inhibition curve with a large enough effect; further: nearly all actives have a fitted effect of over 60% in size); settings: MCC and control cell lines, CellTiter-Glo viability, 72 h; series mostly up to 92 µM
Outline: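 Cells exposed to NPC (8-point) and MIPE (11-point) compound dilutions for 72 hr at 37 degree celsius; viability read by CellTiter-Glo luminescence, normalized to no-cell and DMSO in-plate controls.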

[8] = qHTS profiling of the MIPE4 collection as inhibitors of Plasmodium falciparum (3D7) proliferation (AID 743344; call rule not given here;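 further: scaled between DMSO vehicle wells and 0.29 µM artemisinin as full inhibition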); settings: P. falciparum 3D7 in erythrocytes, SYBR Green DNA fluorescence, 72 h; at 28.5 µM (top of the series) unless noted
Outline: (§1)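 Erythrocytes infected with P. falciparum (0.3% parasitemia, 2.5% hematocrit) incubated with compounds 72 h at 37 C, 5% CO2. Lysis with saponin/Triton buffer containing SYBR Green I, overnight at room temperature in the dark; DNA fluorescence (485/535 nm) normalised to 0.29 uM artemisinin and DMSO.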

[9] = qHTS profiling of the MIPE4 collection as inhibitors of Plasmodium falciparum (DD2) proliferation (Rep 2) (AID 743346; call rule not given here); settings: P. falciparum Dd2 in erythrocytes, SYBR Green DNA, 72 h; at 28.5 µM (top of the series) unless noted
Outline: as §1

[10] = qHTS profiling of the MIPE4 collection as inhibitors of Plasmodium falciparum (HB3) proliferation (AID 743347; call rule not given here;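 further: plate controls were DMSO vehicle wells for no effect and artemisinin wells for full effect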); settings: P. falciparum HB3 in erythrocytes, SYBR Green DNA, 72 h; at 28.5 µM (top of the series) unless noted
Outline: as §1

O=C(O)CCCc1c[nH]c2ccccc12
inactive: activation [1] -2.14% | Potency [2] | Potency [3] | Potency [4] | Potency [5] | Potency [6] | Potency (CRL-7250)
0.874%: activity change, negative = inhibition [7]

Cc1cnc(-c2cc(N3CCN(C(=O)CCS(C)(=O)=O)CC3)ncc2Cl)c(C)c1
inactive: Potency [2] | Potency [3] | Potency [4] | Potency [5] | Potency [6] | Potency (CRL-7250)
-19%: activity change, negative = inhibition [7]

c1coc(CNc2ncnc3nc[nH]c23)c1
80%: parasite growth, % of control (lower = inhibition) [9]
65.3%: growth, % of control [10]
71.1%: parasite growth, % of DMSO control [8]
0.628%: activity change, negative = inhibition [7]
inactive: Potency [2] | Potency [3] | Potency [4] | Potency [5] | Potency [6] | Potency (CRL-7250)

COC1CCC(C(=O)c2ccc3nc4c(cc3c2)CCCO4)CC1 (stereo not drawn)
inactive: Potency [2] | Potency [3] | Potency [4] | Potency [5] | Potency [7] | Potency (CRL-7250)

O=C1CCC[C@@H]2[C@H]3CCC[N+]4([O-])CCC[C@@H](CN12)[C@@H]34 (stereo partly drawn)
-3.17%: activity change, negative = inhibition [7]
inactive: Potency [2] | Potency [3] | Potency [4] | Potency [5] | Potency [6] | Potency (CRL-7250)
